aDG glyco act – activators of alpha-DG glycosylation, primary screen, uHTS, Pro5-aDG cells, AlphaScreen | alpha-DG glycosylation AlphaScreen (IIH6); 0% Pro5, 100% B10-LARGE cell signal | activation, % at 10 µM | 0.22% of 360,000 active | AID 624168, 2012;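 active = activation of at least 8% versus controls, or a plate z-score of at least 8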;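 also: Pro5 are CHO cells carrying HIG-tagged alpha-DG that lacks glycosylation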
GalR3 antag – GalR3 antagonists in HEK293 cells, primary screen, cell-based, fluorescence readout | Galanin receptor type 3 (Homo sapiens), O60755 | HEK293 GalR3-CNG cAMP membrane potential fluorescence; galR3 body fused to GalR1 C-terminus | inhibition, % at 3 µM | 0.44% of 360,000 active | AID 651719, 2012;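 active = inhibition above the screen-wide average plus 3 SD, cut at about 13% in these data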;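 also: forskolin and galanin both at EC90 stimulate the cells; cAMP rise reported by CNG channel membrane potential dye signal; 0% = forskolin plus galanin with DMSO and 100% = forskolin alone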
Target sequence (O60755 1-299 limits assumed): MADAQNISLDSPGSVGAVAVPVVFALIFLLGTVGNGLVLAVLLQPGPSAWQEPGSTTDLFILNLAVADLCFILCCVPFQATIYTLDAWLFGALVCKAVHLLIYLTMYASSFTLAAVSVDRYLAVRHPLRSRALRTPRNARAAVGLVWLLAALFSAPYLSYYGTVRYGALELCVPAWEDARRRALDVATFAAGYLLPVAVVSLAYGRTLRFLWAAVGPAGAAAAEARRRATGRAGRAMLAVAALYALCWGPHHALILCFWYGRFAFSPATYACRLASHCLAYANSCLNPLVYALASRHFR
HIV Env fusion – inhibitors of HIV-1 Env-driven cell-cell fusion, primary screen, HeLa-JRFL effector, CEM21 target cells, luciferase | inhibition, % at 12.3 µM | 1.1% of 360,000 active;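 active = mean replicate inhibition score of at least 50 and every replicate individually at or above 50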;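 also: 0% = plate neutral controls and 100% = maraviroc near 300 nM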
NR2F2 inh – NR2F2 transcriptional activity inhibitors, primary screen, cell-based, luciferase reporter, HEK293T, luminescence. inhibition, % at 8.6 µM. AID 686940, 2013. 0.7% of 370,000 active. HEK293T NGFI-A luciferase reporter;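 active = inhibition above a per-plate cutoff, mean inhibition of test wells between control levels plus 3 SD, cut at about 38% in these data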;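 also: cells cotransfected with COUP-TFII expression vector driving the NGFI-A reporter; 0% = median of COUP-TF2 test wells and 100% = reporter-only cells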
Gli-Sufu antag – Gli-Sufu pathway antagonists, primary screen, luciferase luminescence, Sufu-KO-LIGHT cells, uHTS. Sufu-KO-LIGHT fibroblasts, Gli luciferase reporter luminescence. inhibition, % at 5 µM. 0.74% of 340,000 active. AID 588413, 2011;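 active = inhibition above about 55%, limit read from the data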;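 also: 0% = DMSO-treated cells and 100% = wells with medium but no cells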
* = called active by the depositor; ? = inconclusive; · = no result shown; [ ] = dose if it differs, or a comment. This is a sample that favours compounds with a hit; in the whole collection about 2.1% have one here.

SMILES	aDG glyco act	GalR3 antag	HIV Env fusion	NR2F2 inh	Gli-Sufu antag
CC(C)NC(=O)Nc1ccc2c(c1)C(=O)N([C@H](C)CO)C[C@@H](C)[C@H](CN(C)Cc1ccc(C(F)(F)F)cc1)OCCCC[C@@H](C)O2	·	·	75*[16.7 µM]	·	·
COC(=O)C[C@@H]1C[C@H]2c3cc(NC(=O)c4cccnc4)ccc3O[C@H]2[C@H](CO)O1	·	·	-13[16.7 µM]	·	·
CC(=O)c1cccc(NC(=O)Nc2ccc(C(=O)N3CCOCC3)cc2)c1	0	3	63*	2	-4
O=C(C[C@H]1C=C[C@H](NC(=O)Nc2cc(F)ccc2F)[C@@H](CO)O1)Nc1ccccc1	·	·	29[16.7 µM]	·	·
C[C@@H]1CN([C@H](C)CO)C(=O)c2cccc(NC(=O)c3ccncc3)c2O[C@H]1CN(C)C(=O)Nc1ccc(C(F)(F)F)cc1	·	·	20[16.7 µM]	·	·
O=C(O)c1ccc(-c2nc(-c3ccccc3)c(-c3cccs3)[nH]2)cc1	0	-4	-26	13	-9
Cc1ccccc1N1CCN(C(=O)c2ccc(Oc3ccc(C(F)(F)F)cn3)cc2)CC1	0	-1	68*	24	2
CC1(C(=O)Nc2ccc3c(c2)OCO3)CCN1Cc1csc2ccccc12 (stereo not given)	0	-1	63*	0	·
COC(=O)[C@]12C[C@H](CC(=O)NCc3cccs3)C(=O)N(CCC3=CCCCC3)C1=C[C@H](C(C)(C)C)O[C@@H]2C	·	-5	76*	-12	·
CCNC(=O)C[C@@H]1CC[C@H]2[C@H](COc3ccc(NC(=O)Cc4ccccc4)cc3C(=O)N2C)O1	·	·	-21[16.7 µM]	·	·
C[C@@H]1CN([C@@H](C)CO)C(=O)c2c(c3ccccc3n2C)-c2ccccc2CO[C@H]1CN(C)Cc1cccc(C(F)(F)F)c1	·	·	57*[16.7 µM]	·	·
COc1cc(NC(=O)COC(=O)C2CC2)c(C)cc1[N+](=O)[O-]	0	-9	-13	-10	-12
CCN(CC)CCn1c2c(c(SCC(=O)Nc3cc(OC)cc(OC)c3)nc1=O)CCC2	0	-6	61*	0	18
CO[C@H]1CN(C)C(=O)c2cc(NC(=O)c3cnccn3)ccc2OC[C@@H](C)N(C)C[C@@H]1C	·	·	-9[16.7 µM]	·	·
CO[C@@H]1CN(C)C(=O)c2ccc(NC(C)=O)cc2OC[C@@H](C)N(C(=O)c2ccccc2F)C[C@@H]1C	·	·	-19[16.7 µM]	·	·
CC(Sc1nc2cc([N+](=O)[O-])ccc2n1-c1ccc(F)cc1)C(=O)NCc1ccc2c(c1)OCO2 (stereo not given)	0	-8	94*	-14	13
C[C@H]1CNC(=O)c2c(C(=O)N3CCN(C(=O)OC(C)(C)C)CC3)ncn21	0	-4	72*	12	·
CO[C@@H](C(=O)N(C)C[C@H]1OCc2ccccc2-c2c(n(C)c3ccccc23)C(=O)N([C@@H](C)CO)C[C@@H]1C)c1ccccc1	·	·	55*[16.7 µM]	·	·
CCN(C1CCCCC1)S(=O)(=O)c1ccc(S(=O)(=O)N(CC(=O)Nc2ccccc2)C2CC2)cc1	0	-7	75*	9	3
CCCn1c(NC(=O)c2ccccc2)nc2ccccc21	0	-5	·	-13	-10
O=C(C[C@@H]1CC[C@H]2[C@@H](COC[C@@H](O)CN2Cc2ccc(Cl)cc2)O1)NCCc1ccccc1	·	·	20[16.7 µM]	·	·
Cc1c(C(=O)NCc2ccc3c(c2)OCO3)sc(=O)n1Cc1ccc(S(=O)(=O)N(C)C)cc1	0	-1	37	24	·
C[C@H]1CN([C@@H](C)CO)C(=O)c2c(c3ccccc3n2C)-c2ccccc2CO[C@H]1CN(C)C(=O)Nc1cccc(F)c1	·	-5	88*	9	·
O=C(Nc1ccccc1)c1cccc(C(=O)Nc2ccccc2)n1	0	5	4	3	32
C[C@H](CO)N1C[C@H](C)[C@H](CN(C)S(=O)(=O)c2ccccc2)Oc2ccc(NC(=O)Cn3cnnn3)cc2CC1=O	·	·	65*[16.7 µM]	·	·
SMILES	aDG glyco act	GalR3 antag	HIV Env fusion	NR2F2 inh	Gli-Sufu antag
Cc1ccc(CNC(=O)C(=O)NCC2OCCN2S(=O)(=O)c2ccc(C)cc2)cc1 (stereo not given)	0	-4	14	19	-4
CCCc1cn(CC[C@H]2CC[C@@H](NC(=O)Cc3cccnc3)[C@H](CO)O2)nn1	·	·	-24[16.7 µM]	·	·
CCN1/C(=C/C(C)=O)Sc2ccc(OC)cc21	0	-3	-298	-18	-3
Cc1c(CCOC(=O)CC23CC4CC(CC(C)(C4)C2)C3)sc[n+]1CC(=O)c1ccccc1	0	-8	69*	19	16
COc1ccccc1S(=O)(=O)N[C@H]1CC[C@@H](CC(=O)N2CCN(C)CC2)O[C@H]1CO	·	·	57*[16.7 µM]	·	·
Cc1ccc(S(=O)(=O)N(C)C[C@@H]2Oc3ccc(NC(=O)Cn4cnnn4)cc3CC(=O)N([C@H](C)CO)C[C@@H]2C)cc1	·	·	89*[16.7 µM]	·	·
Brc1ccc2ncnc(NCc3ccco3)c2c1	4	-6	67*	34	11
CC(C)NC(=O)Nc1ccc2c(c1)C(=O)N([C@@H](C)CO)C[C@@H](C)[C@@H](CN(C)S(=O)(=O)c1ccccc1)OCCCC[C@@H](C)O2	·	·	-26[16.7 µM]	·	·
CCCC(=O)Nc1ccc2c(c1)OC[C@@H](C)N(C(=O)CC)C[C@@H](C)[C@H](OC)CN(C)C2=O	·	·	-1[16.7 µM]	·	·
O=C1[C@H]2[C@@H](c3ccc(F)cc3)N3C(=O)N(c4ccc(Br)cc4)C(=O)[C@@]3(Cc3ccc(Cl)cc3)[C@H]2C(=O)N1C1CCCCC1	1	-9	72*	18	1
COCC(=O)Nc1ccc2c(c1)C(=O)N(C)C[C@@H](OC)[C@@H](C)CN(CCC(F)(F)F)[C@@H](C)CO2	·	·	2[16.7 µM]	·	·
Cc1ccccc1-c1nc(S(=O)(=O)c2ccccc2)c(NCCN2CCOCC2)o1	0	-8	59*	9	·
Cc1ccc(S(=O)(=O)c2c(N)n(CCC(C)C)c3nc4ccccc4nc23)cc1	2	-5	81*	4	1
Cn1nnnc1Sc1ncnc2scc(-c3ccc(F)cc3)c12	0	0	83*	-30	34
COc1ccc2c(c1OC)CN1CCc3cc4c(cc3[C@@H]1[C@@H]2O)OCO4	0	·	·	·	10
COc1ccc(CCNC(=O)CN2c3cccc4cccc(c34)S2(=O)=O)cc1	0	1	17	16	-9
COc1ccccc1NC(=O)N[C@H]1C=C[C@@H](CC(=O)N[C@H](C)c2ccccc2)O[C@H]1CO	·	·	94*[16.7 µM]	·	·
CC(C)NC(=O)N(C)C[C@H]1OCCCC[C@@H](C)Oc2ccc(NS(=O)(=O)c3ccc(F)cc3)cc2C(=O)N([C@@H](C)CO)C[C@@H]1C	·	·	-34[16.7 µM]	·	·
CC(Oc1ccc(Cl)cc1Cl)c1nc(-c2ccc(NC(=O)c3cccnc3)cc2)no1 (stereo not given)	14*	-4	·	-20	21
CCOc1ccc(NC(=O)Nc2cc(OCC(F)(F)F)cc(OCC(F)(F)F)c2)cc1	1	-5	?	5	9

Compound activity deposited in PubChem by several laboratories.
